The source made the active and inactive calls.

The subject of assay [1] is Plasmodium falciparum Sir2 (PF13_0152, Sir2A). Kind of assay: Plasmodium falciparum Sir2A binding compounds – biochemical, small-molecule microarray, 635 nm fluorescence, primary screen (AID 1098).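 Also: score merges spot fluorescence intensity with its signal-to-noise ratio.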 The note with it: fluorescence 635 nm, higher = more signal.
Assay [2] is described as follows: probe aDKK1 binding to arrayed compounds – biochemical, biotinylated probe, 635/667 nm fluorescence, primary screen (AID 1099).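 Also: score merges 667nm spot fluorescence with signal to noise across triplicate slides.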 The conditions noted are these: small-molecule microarray, higher = more signal.
Assay [3] in a line: probe aCHRDL2 binding to arrayed compounds – biochemical, biotinylated probe, 635/667 nm fluorescence, primary screen (AID 1100). The conditions noted are these: small-molecule microarray, higher = more signal.
Assay [4] can be described thus: change in splice reporter luminescence, either direction, cell-based, HEK293, spliceosome inhibition project, primary screen (AID 1101).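 Also: HEK293 cells carrying a splicing-competent luciferase reporter gene; test concentration not given here.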 The conditions noted are these: HEK293 splicing luciferase reporter, 24 h, higher = more signal, called active from +8 up or from −8 down. Background: Reporter assays use an easily measured gene product as a stand-in for the process of interest.

The target of assay [5] is Fibroblast growth factor 10 (Homo sapiens) (UniProt O15520). The assay is described as follows: compounds binding fibroblast growth factor 10 – biochemical, small-molecule microarray, 635 nm fluorescence, primary screen (AID 1102). The conditions noted are these: FGF10 binding, fluorescence 635 nm, higher = more signal.
Fibroblast growth factor 10 (Homo sapiens), sequence (O15520 whole entry, looked up): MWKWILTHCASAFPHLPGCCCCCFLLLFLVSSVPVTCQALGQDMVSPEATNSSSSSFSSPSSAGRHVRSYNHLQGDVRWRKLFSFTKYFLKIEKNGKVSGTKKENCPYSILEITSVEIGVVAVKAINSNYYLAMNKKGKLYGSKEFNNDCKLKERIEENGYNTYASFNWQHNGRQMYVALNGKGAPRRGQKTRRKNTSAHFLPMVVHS
Assay [6] relates to glycogen synthase kinase-3 (GSK3A per assay name; protocol says GSK3B). Kind of assay: compounds binding glycogen synthase kinase-3 – biochemical, small-molecule microarray, 635 nm fluorescence, GSK3A, primary screen (AID 1103). Also: the record names both GSK3A and GSK3B. The conditions noted are these: fluorescence 635 nm, higher = more signal.
Assay [7] concerns the target Epidermal growth factor receptor (Homo sapiens) (UniProt P00533). Kind of assay: compounds binding epidermal growth factor receptor – biochemical, small-molecule microarray, 635 nm fluorescence, primary screen (AID 1104).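 Also: score merges 667 nm emission intensity with spot signal to noise over triplicate slides.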 The note with it: EGFR binding, higher = more signal.
Assay [8] has as its target Follistatin-related protein 3 (Homo sapiens) (UniProt O95633). Kind of assay: compounds binding follistatin-related protein 3 – biochemical, small-molecule microarray, 635 nm fluorescence, primary screen (AID 1105).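 Also: score merges emission near 667 nm and signal to noise per printed spot across three slides.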 The conditions noted are these: FSTL3 binding, higher = more signal.
In assay [9] the target is Dickkopf-related protein 1 (Homo sapiens) (UniProt O94907). The assay is described as follows: small molecules binding DKK1 protein – biochemical, small-molecule microarray, 635 nm fluorescence scan, primary screen (AID 1106).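 Also: score merges emission near 667 nm with signal to noise over three replicate slides.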 The conditions noted are these: higher = more signal.
Dickkopf-related protein 1 (Homo sapiens), sequence (O94907 whole entry, looked up): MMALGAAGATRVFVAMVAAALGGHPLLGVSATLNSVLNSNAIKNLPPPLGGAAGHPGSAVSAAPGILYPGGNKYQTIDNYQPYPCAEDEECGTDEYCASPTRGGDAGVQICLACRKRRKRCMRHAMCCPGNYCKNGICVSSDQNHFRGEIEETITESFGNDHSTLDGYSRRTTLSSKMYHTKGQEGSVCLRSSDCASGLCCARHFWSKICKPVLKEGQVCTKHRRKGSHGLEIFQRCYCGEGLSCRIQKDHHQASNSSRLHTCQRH
Assay [10] deals with Inhibin beta A chain (activin A). Kind of assay: small molecules binding activin A – biochemical, small-molecule microarray, 635 nm fluorescence scan, primary screen (AID 1107).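 Also: mouse activin A protein probed at 4.33 µg/mL on printed slides; score merges bound-protein fluorescence near 667 nm with spot signal-to-noise.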 The note with it: INHBA, higher = more signal.
The test system of assay [11] is Human papillomavirus type 1a protein E7 (residues 44-93). Kind of assay: small molecules binding HPV E7 44-93 – biochemical, small-molecule microarray, residues 44-93, 635 nm fluorescence, primary screen (AID 1108).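 Also: E7 fragment applied at 1 µg/mL in TBST for 1 h at 4 C; score combines spot fluorescence with its signal to noise ratio.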 The conditions noted are these: fluorescence 635 nm, higher = more signal.
Assay [12] is described as follows: hepatitis C replication reporter changes, two-sided – Huh7 cells, luciferase reporter, HCV replication inhibitor project, primary screen (AID 1109).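 Also: huh7 hepatoma cells harbouring a luciferase neomycin HCV replicon reporter; luciferase luminescence as measure of HCV replicon replication; test concentration not given here.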 The note with it: Huh7 HCV replicon luciferase reporter, 48 h; higher = more signal.
The target in assay [13] is Left-right determination factor 2 (Homo sapiens) (UniProt O00292). Kind of assay: small molecules binding LEFTY2 protein – biochemical, small-molecule microarray, 635 nm fluorescence scan, primary screen (AID 1110). The conditions noted are these: higher = more signal.
Left-right determination factor 2 (Homo sapiens), sequence (O00292 whole entry, looked up): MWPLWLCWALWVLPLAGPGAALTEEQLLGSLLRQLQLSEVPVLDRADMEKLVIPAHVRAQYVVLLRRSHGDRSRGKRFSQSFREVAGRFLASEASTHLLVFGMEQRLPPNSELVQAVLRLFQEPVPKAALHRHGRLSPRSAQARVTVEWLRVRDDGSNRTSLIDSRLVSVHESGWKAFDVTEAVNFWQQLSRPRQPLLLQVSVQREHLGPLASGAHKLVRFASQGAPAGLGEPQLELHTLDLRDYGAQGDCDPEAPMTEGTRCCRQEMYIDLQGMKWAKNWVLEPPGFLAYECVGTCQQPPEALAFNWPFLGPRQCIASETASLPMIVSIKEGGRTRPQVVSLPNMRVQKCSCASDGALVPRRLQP
For assay [14], the target named is Calmodulin-1 (Homo sapiens) (UniProt P0DP23). Kind of assay: small molecules binding calmodulin-1 with EGTA – biochemical, small-molecule microarray, Cy5-labelled CALM1, profiling panel (AID 1111).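 Also: labelled calmodulin applied in Tris saline Tween buffer holding calcium plus EGTA and DTT.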 The conditions noted are these: Cy5-CALM1 binding fluorescence, higher = more signal.
Assay [15] has the same target. The assay is described as follows: small molecules binding Ca-loaded calmodulin-1 – biochemical, small-molecule microarray, Cy5-labelled CALM1, plus calcium, artefact control for SMM control-protein annotation, profiling panel (AID 1112).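 Also: score merges spot fluorescence with signal to noise from triplicate slides.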 The note with it: Cy5-CALM1 binding fluorescence, higher = more signal.
Assay [16] in a line: probe aWnt5a binding to arrayed compounds – biochemical, biotinylated probe, 635/667 nm fluorescence, primary screen (AID 1113).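 Also: score merges 667 nm fluorescence intensity with signal-to-noise per printed feature.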 The conditions noted are these: small-molecule microarray, higher = more signal.
Assay [17] is described as follows: probe aShh binding to arrayed compounds – biochemical, biotinylated probe, 635/667 nm fluorescence, primary screen (AID 1114).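 Also: probe is biotin-labelled aShh protein from a stem cell growth factor screen; measures binding of labelled protein to compounds printed on the slide; score merges feature fluorescence at 667 nm with signal-to-noise.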 The conditions noted are these: small-molecule microarray, higher = more signal.
A short description of assay [18]: probe aNog binding to arrayed compounds – biochemical, biotinylated probe, 635/667 nm fluorescence, primary screen (AID 1115).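 Also: probe is biotinylated aNog protein used at 0.15 µg/mL for 1 h at 4 C; z-score combines 667 nm fluorescence of each spot with its signal to noise.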 The note with it: small-molecule microarray, higher = more signal.
The target in assay [19] is Torsin-1A-interacting protein 1 (Homo sapiens) (UniProt Q5JTV8). The assay is described as follows: compound microarray binding of lysate hLAP1 – cell lysate, small-molecule microarray, COS7 lysate, 635/667 nm fluorescence, primary screen (AID 1116). The conditions noted are these: 635 nm fluorescence, higher = more signal.
Torsin-1A-interacting protein 1 (Homo sapiens), sequence (Q5JTV8 whole entry, looked up): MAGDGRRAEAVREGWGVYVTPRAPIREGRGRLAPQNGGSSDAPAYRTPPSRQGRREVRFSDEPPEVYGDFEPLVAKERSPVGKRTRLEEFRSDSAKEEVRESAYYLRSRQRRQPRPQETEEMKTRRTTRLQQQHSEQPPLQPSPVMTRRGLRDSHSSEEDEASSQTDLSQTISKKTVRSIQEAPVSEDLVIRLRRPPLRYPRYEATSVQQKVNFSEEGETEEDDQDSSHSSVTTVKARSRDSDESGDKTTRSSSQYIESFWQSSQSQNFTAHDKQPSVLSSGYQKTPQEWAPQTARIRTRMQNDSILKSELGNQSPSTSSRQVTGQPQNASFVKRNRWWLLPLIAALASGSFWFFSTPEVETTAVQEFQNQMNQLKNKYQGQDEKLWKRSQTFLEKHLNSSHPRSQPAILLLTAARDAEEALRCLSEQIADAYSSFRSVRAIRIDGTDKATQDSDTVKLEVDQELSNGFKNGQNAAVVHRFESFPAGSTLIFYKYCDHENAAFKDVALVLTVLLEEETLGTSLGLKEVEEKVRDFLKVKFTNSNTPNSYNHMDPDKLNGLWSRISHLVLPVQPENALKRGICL
Assay [20] concerns the target Alpha-bungarotoxin (Bungarus multicinctus) (UniProt P60615). The assay is described as follows: compounds binding labelled alpha-BTX control protein – biochemical, small-molecule microarray, Alexa647 label, 635/667 nm fluorescence, artefact control for SMM control protein annotation, profiling panel (AID 1117). The conditions noted are these: alpha-BTX-A647 binding fluorescence, higher = more signal.

Epidermal growth factor receptor (Homo sapiens), sequence (P00533 whole entry, looked up): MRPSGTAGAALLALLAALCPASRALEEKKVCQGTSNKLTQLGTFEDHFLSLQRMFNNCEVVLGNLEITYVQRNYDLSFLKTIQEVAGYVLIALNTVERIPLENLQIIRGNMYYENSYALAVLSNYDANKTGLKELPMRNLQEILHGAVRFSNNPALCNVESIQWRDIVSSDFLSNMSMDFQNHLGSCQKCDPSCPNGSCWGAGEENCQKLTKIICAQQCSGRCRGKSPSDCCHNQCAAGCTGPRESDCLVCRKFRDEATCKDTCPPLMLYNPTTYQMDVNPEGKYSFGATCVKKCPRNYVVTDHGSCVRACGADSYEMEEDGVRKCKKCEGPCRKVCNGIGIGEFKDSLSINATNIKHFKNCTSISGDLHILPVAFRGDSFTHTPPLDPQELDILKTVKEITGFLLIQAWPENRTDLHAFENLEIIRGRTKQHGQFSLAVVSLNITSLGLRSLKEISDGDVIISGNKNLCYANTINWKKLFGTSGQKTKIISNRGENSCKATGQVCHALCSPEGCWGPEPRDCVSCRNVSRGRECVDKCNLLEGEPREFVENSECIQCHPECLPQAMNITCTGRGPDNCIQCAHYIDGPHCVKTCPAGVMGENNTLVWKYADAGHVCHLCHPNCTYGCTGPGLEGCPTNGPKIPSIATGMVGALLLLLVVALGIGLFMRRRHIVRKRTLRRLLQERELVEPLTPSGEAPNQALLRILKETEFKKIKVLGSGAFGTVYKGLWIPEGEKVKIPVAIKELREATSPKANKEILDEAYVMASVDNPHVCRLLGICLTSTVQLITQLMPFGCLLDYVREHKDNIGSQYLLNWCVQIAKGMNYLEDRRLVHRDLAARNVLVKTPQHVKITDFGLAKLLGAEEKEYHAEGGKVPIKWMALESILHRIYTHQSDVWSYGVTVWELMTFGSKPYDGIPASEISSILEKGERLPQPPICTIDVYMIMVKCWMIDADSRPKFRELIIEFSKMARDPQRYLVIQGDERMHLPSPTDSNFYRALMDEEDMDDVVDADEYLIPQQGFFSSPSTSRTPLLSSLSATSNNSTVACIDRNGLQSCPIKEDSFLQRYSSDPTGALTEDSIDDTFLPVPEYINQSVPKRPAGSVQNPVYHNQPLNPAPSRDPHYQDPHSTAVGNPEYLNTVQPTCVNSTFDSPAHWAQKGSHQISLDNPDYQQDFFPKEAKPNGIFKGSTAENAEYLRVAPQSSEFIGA
Alpha-bungarotoxin (Bungarus multicinctus), sequence (P60615 whole entry, looked up): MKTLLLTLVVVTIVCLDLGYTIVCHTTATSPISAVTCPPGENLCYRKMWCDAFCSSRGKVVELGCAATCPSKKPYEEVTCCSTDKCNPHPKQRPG
Follistatin-related protein 3 (Homo sapiens), sequence (O95633 whole entry, looked up): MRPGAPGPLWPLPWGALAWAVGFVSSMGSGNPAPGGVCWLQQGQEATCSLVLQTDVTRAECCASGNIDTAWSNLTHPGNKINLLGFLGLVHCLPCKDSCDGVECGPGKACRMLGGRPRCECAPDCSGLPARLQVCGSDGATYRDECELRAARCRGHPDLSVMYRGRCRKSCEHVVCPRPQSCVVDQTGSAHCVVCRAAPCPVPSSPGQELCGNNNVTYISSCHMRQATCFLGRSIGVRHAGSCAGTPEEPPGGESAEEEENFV

`O=C1N(Cc2ccccc2)c2ccccc2C[C@@]12COC(c1ccc(OCCCO)cc1)=N2`: the composite z-score in assay [1] is 1.32; in assay [2], 1.79; in assay [3] it was 1.12; in [5], 0.596; in assay [6], 1.31; in assay [7], -0.433. Besides, the composite z-score in assay [8] is 0.0633; in assay [9], -0.318; in assay [10] it was 1.13; in assay [11], 1.24; in [13] it was -0.56; in assay [14], 0.993. In addition, the composite z-score in assay [15] came to 0.749; in [16], 0.02; in assay [17], 0.0018; in assay [18] it was 1.39; in [19], 1.58; in assay [20] it was 0.802. For the same compound, the values for the z-score in assay [4] and in [12] were -0.136 (inactive) and -1.08, respectively.

As to `C=CC[C@@]1(C(=O)N(C)C)N=C(c2ccc(OCCCO)cc2)O[C@@H]1c1ccccc1CN=[N+]=[N-]`, the composite z-score stood at 0.964 in assay [1]; 1.19 in [2]; 1.13 in assay [3]; 1.42 in assay [5]; 1.33 in assay [6]; 0.493 in assay [7]. For the same compound, the composite z-score in assay [8] turned out to be 1.38; in assay [9] it was 0.488; in [10] it was 1.23; in assay [11], 1.42; in assay [13] it was 0.681; in [14], 1.79. For the same compound, the composite z-score in [15] is 0.366; in assay [16] it was 0.0293; in [17] it was 0.246; in assay [18] it was 0.0919; in assay [19], 1.23; in assay [20], 1.35. In addition, the values for the z-score in [4] and in assay [12] were -0.475 (inactive) and -2.67, respectively.

Turning to `NC(=O)NCC#Cc1ccc2c(c1)[C@]1(C(=O)N2)[C@H](c2ccc(OCCO)cc2)N2[C@H](c3ccccc3)[C@H](c3ccccc3)OC(=O)[C@H]2[C@@H]1C(=O)NC[C@H](O)c1ccccc1`, the composite z-score in [1] is 1.24; in assay [2] it was 0.0619; in assay [3], 0.909; in assay [5], 0.131; in [6] it was -0.708; in [7] it was -0.256. Besides, the composite z-score was -0.216 in [8]; -0.229 in assay [9]; 0.902 in assay [10]; 1.01 in assay [11]; -0.375 in [13]; 0.0317 in [14]. For the same compound, the composite z-score is -0.194 in [15]; -0.0572 in assay [16]; -0.367 in assay [17]; -0.559 in assay [18]; 0.727 in assay [19]; 0.502 in assay [20]. In addition, the z-score is 0.199 (inactive) in [4] and -1.27 in assay [12].

As for `COC(=O)[C@@]1(Cc2ccc(OC)cc2)[C@H]2c3cc(C(=O)N4CCCC4)n(CCn4cc([N+](=O)[O-])nc4C)c3C[C@H]2CN1C(=O)c1ccccc1`, the composite z-score amounted to 1.2 in assay [1]; 2.46 in assay [2]; 1.33 in assay [3]; 0.981 in assay [5]; 0.456 in assay [6]; 0.661 in [7]. Moreover, the composite z-score in assay [8] was 0.354; in assay [9] it was 0.559; in [10], 1.13; in assay [11] it was 0.0832; in [13] it was 0.277; in assay [14], 2.72. Further, the composite z-score in assay [15] turned out to be 1.21; in assay [16] it was 1.19; in assay [17], 2.51; in assay [18] it was 3.12; in assay [19] it was 1.98; in assay [20], 0.299. Also, the z-score in assay [4] was 0.167 (inactive); in [12], -0.432.

`CC(=O)NCCCC[C@@H]1NC(=O)[C@H]2C[C@@H](C(=O)NCCCCCCNC(=O)CS)[C@@H](c3cccc(OCCO)c3)N2C1=O`: the composite z-score in assay [1] was 1.72; in [2] it was -0.11; in assay [3], 0.642; in assay [5], 0.816; in assay [6], 1.15; in assay [7] it was -0.316. For the same compound, the composite z-score in [8] was 0.225; in assay [9], 0.363; in assay [10], 0.339; in [11], 1.05; in [13], -0.0449; in assay [14], 0.83. The composite z-score in assay [15] was 0.395; in assay [16] it was 0.127; in [17], 0.0444; in [18], -0.0926; in assay [19], 2.1; in [20] it was 0.298. In addition, the z-score in [4] was -0.662 (inactive); in assay [12], -0.199.

For the origin of these results see PubChem BioAssay.
